GCN5L2 inh: qHTS Assay for Inhibitors of GCN5L2. GCN5L2 HAT assay, ThioGlo1 CoA-SH fluorescence. Potency, µM (titrated, usually from 58.9 µM), for inactives: at the highest dose activity change, negative = inhibition, hits mostly inhibitors. AID 504327, 2011. actives 0.21% (n = 390,000). Histone acetyltransferase KAT2A (Homo sapiens), Q92830
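Free CoA generated was detected with ThioGlo1 (50uM) fluorescence at Ex340nm/Em540nm, read immediately and after 20 min at room temperature. Enzyme, 20 nM in HEPES pH 7.5 buffer, saw compounds 15 min before adding 75uM H3(1-25) peptide and 70uM acetyl-CoA.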
JMJD2E inh: qHTS Assay for Inhibitors of Human Jumonji Domain Containing 2E (JMJD2E); JMJD2E catalytic domain, FDH-coupled NADH fluorescence (FDH is formaldehyde dehydrogenase); Potency, µM (titrated, usually from 57.1 µM), inactives show at the top dose activity change, negative = inhibition, most hits filed as inhibitors; actives 1.6% (n = 230,000); AID 2147, 2009; active means well fitted inhibition curve with a large enough effect, not every such curve was filed as active; inconclusive means small, poorly fitted or top-dose-only effect, or another doubt; inactive means no such curve, though single readings can be large or run the other way;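 further: 0% = wells with enzyme and -100% = buffer wells without enzyme; nearly all actives have a fitted effect of over 50% in size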
L3MBTL1 inh: qHTS Assay for the Inhibitors of L3MBTL1 | actives 0.66% (n = 230,000) | Potency, µM (doses to about 57.1 µM), inactives show top-dose activity, negative = inhibition, usual class: inhibitors | Lethal(3)malignant brain tumor-like protein 1 (Homo sapiens), Q9Y468 | AlphaScreen L3MBTL1–H3K9me1 peptide binding; further: nearly all actives have a fitted effect of over 60% in size
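First, the protein-peptide complex forms for 30 min at room temperature (L3MBTL1 50 nM, biotinylated H3K9me1 peptide 75 nM). Next, compounds are pin-transferred and incubated 30 min. Finally, AlphaScreen beads are added and read after 30 min.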
BLM inh: qHTS Assay for Inhibitors of Bloom's syndrome helicase (BLM) | actives 0.2% (n = 350,000) | Potency, µM (series often up to 56.1 µM), for inactives: at the highest dose activity change, negative = inhibition, hits mostly inhibitors | recombinant BLM DNA unwinding, fluorescence dequenching;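 further: plate controls were vehicle for no effect and no enzyme for full effect; nearly all actives have a fitted effect of over 35% in size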
Target sequence (P54132 whole entry, looked up): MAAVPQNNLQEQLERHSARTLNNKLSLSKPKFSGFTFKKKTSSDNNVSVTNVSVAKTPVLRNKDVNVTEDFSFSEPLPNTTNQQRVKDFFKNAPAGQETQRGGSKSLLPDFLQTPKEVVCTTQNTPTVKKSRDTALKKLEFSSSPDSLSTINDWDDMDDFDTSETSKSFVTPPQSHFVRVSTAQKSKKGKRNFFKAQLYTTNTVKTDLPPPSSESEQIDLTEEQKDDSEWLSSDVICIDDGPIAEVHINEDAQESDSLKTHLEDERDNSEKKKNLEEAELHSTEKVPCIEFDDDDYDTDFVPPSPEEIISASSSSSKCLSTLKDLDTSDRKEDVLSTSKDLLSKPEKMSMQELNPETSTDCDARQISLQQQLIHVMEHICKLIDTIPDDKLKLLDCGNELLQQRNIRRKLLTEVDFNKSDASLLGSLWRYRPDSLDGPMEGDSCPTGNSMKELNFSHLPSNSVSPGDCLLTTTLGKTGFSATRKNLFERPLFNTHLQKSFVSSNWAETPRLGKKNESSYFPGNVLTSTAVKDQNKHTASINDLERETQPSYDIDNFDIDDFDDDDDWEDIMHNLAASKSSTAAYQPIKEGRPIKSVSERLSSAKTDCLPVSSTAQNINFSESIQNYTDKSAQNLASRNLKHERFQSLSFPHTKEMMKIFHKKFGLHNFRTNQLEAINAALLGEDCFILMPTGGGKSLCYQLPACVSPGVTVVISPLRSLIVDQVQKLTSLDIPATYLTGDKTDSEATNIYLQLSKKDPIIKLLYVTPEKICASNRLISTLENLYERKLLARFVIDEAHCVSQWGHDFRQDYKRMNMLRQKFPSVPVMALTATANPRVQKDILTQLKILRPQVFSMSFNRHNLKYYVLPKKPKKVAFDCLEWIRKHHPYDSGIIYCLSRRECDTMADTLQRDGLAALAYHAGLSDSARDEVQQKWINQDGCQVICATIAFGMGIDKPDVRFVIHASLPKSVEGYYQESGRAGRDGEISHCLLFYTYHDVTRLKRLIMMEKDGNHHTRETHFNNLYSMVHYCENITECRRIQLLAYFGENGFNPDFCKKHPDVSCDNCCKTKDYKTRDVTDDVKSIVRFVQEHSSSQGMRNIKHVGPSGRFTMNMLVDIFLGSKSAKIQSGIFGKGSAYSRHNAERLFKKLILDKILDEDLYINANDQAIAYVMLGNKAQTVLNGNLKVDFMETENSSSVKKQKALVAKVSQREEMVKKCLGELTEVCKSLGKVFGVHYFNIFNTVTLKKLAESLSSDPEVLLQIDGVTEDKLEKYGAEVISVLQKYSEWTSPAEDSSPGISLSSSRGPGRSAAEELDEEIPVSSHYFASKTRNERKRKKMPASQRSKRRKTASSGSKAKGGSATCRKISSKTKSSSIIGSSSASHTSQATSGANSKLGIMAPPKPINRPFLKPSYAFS
APEX1 inh: qHTS Assay for Inhibitors of the Human Apurinic/apyrimidinic Endonuclease 1 (APE1) | DNA repair nuclease/redox regulator APEX1 (Homo sapiens), P27695 | recombinant APE1, TAMRA/BHQ-2 abasic DNA cleavage fluorescence | Potency, µM (highest dose often 65.8 µM), without a hit: at the highest dose activity change, negative = inhibition, hits mostly inhibitors | actives 0.35% (n = 350,000) | AID 2517, 2012;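 further: plate controls were vehicle for no effect and reference inhibitor for full effect; nearly all actives have a fitted effect of over 55% in size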
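Readout is kinetic fluorescence (ex 525, em 598 nm) from cleavage of 50 nM TAMRA/BHQ-2 THF abasic duplex by 0.75 nM APE1, compound added 15 min beforehand at RT.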
RECQ1 helicase: qHTS Assay for Inhibitors of RecQ-Like Dna Helicase 1 (RECQ1); ATP-dependent DNA helicase Q1 (Homo sapiens), P46063; RECQ1 DNA unwinding, red fluorescence kinetic read; Potency, µM (top dose mostly 57.3 µM), for the others: top-dose activity, negative = inhibition, usual class: inhibitors; actives 0.54% (n = 240,000);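 further: plate controls were vehicle for no effect and no enzyme for full effect; nearly all actives have a fitted effect of over 30% in size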
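RECQ1T1 50 nM; forked duplex (20 bp + 30-nt ss tails) 200 nM, ATP 2 mM final; pH 8.0, 2 mM MgCl2, 2.5 ug/ml poly(dI-dC); 15 min compound preincubation; discontinuous kinetic read over 2 h at RT.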
The depositor's hits bear a star; i = inactive; ? = inconclusive; · = not tested or not shown; ! = not confirmed by another sample; [ ] = another dose, or the depositor's remark. The sample as a whole holds a higher share of hits than the screen did. Unless noted, the call rests on the fitted dose curve; in most records, active means well fitted curve in the direction sought with a large enough effect; inconclusive means small, poorly fitted or top-dose-only effect, or another doubt; inactive means no such curve, though single readings can be large; an effect the other way counts as inactive or inconclusive. Unless noted, on the % scale 0 is the no-effect control and ±100 the full control effect; potency means the concentration at half of the fitted maximal effect.

SMILES | GCN5L2 inh | JMJD2E inh | L3MBTL1 inh | BLM inh | APEX1 inh | RECQ1 helicase
COC(=O)c1sccc1S(=O)(=O)N1CCN(c2cccc(C)c2C)CC1 | -15% | · | · | -10% | · | ·
CCOc1c2ccc(C(=O)NCc3ccco3)cc2nn1CCOC | 28µM* | ? | -8% | -4% | -1% | -13%
COc1ccc(OC)c2c(=S)c3ccccc3[nH]c12 | 14µM* | ? | · | -3% | ? | -3%
COc1ccc(NCc2ccc([N+](=O)[O-])s2)cc1 | -2% | ? | ? | -6% | 32µM* | -5%
Nc1n[nH]c(=S)n1/N=C1/C(=O)Nc2ccccc21 | 7.1µM* | 7.1µM* | 7% | -4% | 2% | 2%
C=CCNC(=O)c1cc(-c2cccs2)on1 | · | · | · | · | 9% | ·
CC(C)CCC(C(=O)O)C(C)CC(=O)NNC(=O)c1ccco1 (centres undefined) | -15% | -14% | 28µM*! | -16% | 13% | -5%
CC(C(=O)OCC(=O)c1ccc(Br)cc1)N1C(=O)C2C3CCC(C3)C2C1=O (centres undefined) | -9% | · | · | 2% | -7% | ·
CCC(=O)N1CCN(CCN=CC2=C(O)CC(c3ccc(OC)cc3)CC2=O)CC1 (centres undefined) | -1% | 10% | 7% | 2% | 3% | -2%
CCOc1ccc(Cn2c(CNS(=O)(=O)c3ccc([N+](=O)[O-])cc3)nc3cccnc32)cc1 | 2% | · | · | -2% | · | ·
CCCNC(=O)OC[C@@H]1O[C@H](CCO/N=C(\C)CCN2CCc3nc(-c4ccccc4)c(-c4ccccc4)cc3C2)C=C[C@@H]1Oc1ccc(OC)cc1 | · | · | · | 0%[12.4 µM] | 40%[12.4 µM] | 13%[11.5 µM]
CC1CC(OC(=O)C(O)c2ccccc2)CC(C)(C)C1 (centres undefined) | -9% | · | · | -2% | -1% | i
O=C1N=C(N2CCCC2C(=O)O)S/C1=C\c1ccco1 (centres undefined) | -7% | 22µM* | · | 2% | ? | -2%
O=C1NC(=S)S/C1=C/c1ccc(OC(=O)c2ccco2)cc1 | -24% | · | · | -14% | -5% | ·
O=c1[nH]c(-[n+]2ccccc2)c(/C=N/NC([S-])=Nc2ccccc2)s1 | -6% | -29% | -20% | -8% | 0% | i
COc1ccc(S(=O)(=O)Nc2c3ccccc3nc(=O)n2-c2ccccc2)cc1 | -3% | -1% | · | -8% | 18% | i
C=C(C)C(O)/C=C/c1ccc(C(F)(F)F)cc1 (centres undefined) | · | -4% | · | 3% | -1% | -6%
CCN(CC)c1ccc(NC2CC(=O)N(CCc3ccc(OC)cc3)C2=O)cc1 (centres undefined) | 16% | 13µM* | · | -27% | -3% | ?
Cc1ccc(/C=c2/sc3n(c2=O)CCCN=3)o1 | -29% | ? | -6% | 2% | -4% | -23%
O=C(/C=C/c1ccccc1)/C=C/c1ccccc1 | -11% | -4% | 0% | -13% | 10% | 14µM*
CC[C@H]1C(c2ccc(F)cc2)=NN(c2ccccc2)[C@@H]1CO | 40µM*! | · | 18% | -14%[75.6 µM] | 19% | -6%[81.1 µM]
Cc1cc(C(=O)COc2cccc3cccnc23)c(C)n1C | 5% | -28% | 11µM* | 0% | -8% | -18%
CC(=O)c1ccc(C2C=CC(O)C(CO)O2)cc1 (centres undefined) | · | · | · | 4%[12.4 µM] | 16%[12.4 µM] | i[11.5 µM]
CCc1ccc(CN2CCC(CO)(CC3CCCCO3)CC2)o1 (centres undefined) | 18µM* | 4% | 2% | -1% | 3% | i
CC1(C)CC2C1CC[C@]1(C)CCC3C(C(=O)O)CC(=O)O[C@]32C1 (some centres undefined) | 7.9µM* | -11% | · | -1% | -3% | 1%
SMILES | GCN5L2 inh | JMJD2E inh | L3MBTL1 inh | BLM inh | APEX1 inh | RECQ1 helicase
C/C(=C\C=C(C#N)C#N)c1cc(C#N)c(N)o1 | -5% | ? | -21% | ? | ? | 14µM*
Cc1ccccc1NCc1ccc(O)c2ncccc12 | -5% | 7.1µM* | ? | -1% | 1% | -6%
COc1ccc(C(=O)NC2CCN(CC(=O)N3CCCCC3)CC2)cc1 | -9% | · | · | 1% | -6% | ·
CCOc1cc(C(=O)NCCc2sc(-c3ccc(F)cc3)nc2C)cc(OCC)c1OCC | -3% | · | · | 1% | · | ·
Cc1c(C(=O)OCCOC(C)C)[nH]c2c1C(=O)CC(C)(C)C2 | 2% | -5% | 3% | 1% | 1% | -2%
Brc1ccc(C2Nc3cccc4cccc(c34)N2)o1 | -10% | 3.2µM* | -23% | -1% | ? | ?
Cc1ccc(NC(=O)CSc2nnc(-c3ccco3)c(-c3ccco3)n2)cc1 | ? | ? | 20µM* | ? | ? | ?
CC(C)(C)n1ncc2c(=O)n(Cc3ccccc3C(F)(F)F)cnc21 | · | · | · | · | 0% | ·
CC(C)COCC(CN(Cc1ccccc1)c1ccccc1)N1CCCC1 (centres undefined) | -2% | 14µM*! | · | 7% | -9% | 4%
O=C(O)CCCCCN1C(=O)/C(=C/c2ccncc2)SC1=S | -7% | 22µM* | 5% | -2% | 2% | 0%
CCc1ccccc1NC(=O)CN1CCCN(Cc2cc(C)ccc2C)S1(=O)=O | -11% | · | · | -8% | · | ·
O=S(=O)(c1ccccc1Br)N(Cc1ccccc1)Cc1ccco1 | · | · | · | -4% | ? | -3%
Cc1cc(O)ccc1C1(c2ccc(O)cc2C)OC(=O)c2ccccc21 | -9% | 3% | -3% | -9% | 3% | -10%
CCc1ccc(S(=O)(=O)/N=C2\C=C(Nc3cccc(C(=O)O)c3)C(=O)c3ccccc32)cc1 | -8% | · | · | 25µM* | 37% | ·
CCCCNc1c2c3c(cccc3n(C)c1=O)C(=O)c1ccccc1-2 | -11% | -6% | 94% | -13% | -3% | 32µM*

High-throughput results from PubChem.
